The compounds below were run on Streptococcus salivarius (assay: growth AUC relative to DMSO control (median of replicates) (fraction); higher = more growth (less inhibition), active = hit call of the paper). Conditions: 20 µM; 24 h;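 active = AUC reduced over 20% with Padj below 0.05 in at least 2 of 3 replicates; inactive = otherwise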.
Method in brief: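 Each value is the median of three biological replicates, grown on separate days, of a gut bacterial monoculture incubated anaerobically at 37 °C in mGAM with 20 µM compound (1% DMSO). Cultures started at OD600 0.05 and were read at OD600 hourly for 24 h, with the minimum OD set to 0. Area under the growth curve was normalised to the plate median of solvent-only wells, or to row and column medians on the industrial chemical plate.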

Growth AUC, inactive:
CCOC(=O)C1CC(=O)C(=C(O)C2CC2)C(=O)C1 (stereo not drawn) 0.988
CCCCOC(=O)C(C)Oc1ccc(Oc2ccc(C(F)(F)F)cn2)cc1 (stereo not drawn) 0.974
Cc1cc(N(C)C)nc(Cl)n1 1.04
CC(C)c1cccc2c(=O)c3ccccc3sc12 1.05
Clc1ccc(C(c2ccccc2Cl)C(Cl)Cl)cc1 (stereo not drawn) 0.966
O=C(O)COc1ccc(Cl)cc1CO 0.932
CC(C)CNC(=O)N1CCNC1=O 0.995
CCNc1nc(NCC)nc(OC)n1 1.01
COCC(=O)N(c1c(C)cccc1C)C(C)C(=O)O (stereo not drawn) 1.01
C#CCOC(=O)[C@@H](C)Oc1ccc(Oc2ncc(Cl)cc2F)cc1 0.959
CN(C)c1ccc(N=NS(=O)(=O)[O-])cc1.[Na+] 1.01
Cc1ccc(C(C)NC(=O)[C@@H](NC(=O)OC(C)C)C(C)C)cc1 (stereo partly drawn) 0.963
N#Cc1ccc(CC(=NNC(=O)Nc2ccc(OC(F)(F)F)cc2)c2cccc(C(F)(F)F)c2)cc1 (mixture of isomers) 1.02
CN(C)C(=O)NC1CCCCCCC1 1.05
CCCCOCCOCCOCc1cc2c(cc1CCC)OCO2 1.03
C=CCO/N=C(\CCC)C1=C([O-])CC(C)(C)C(C(=O)OC)C1=O.[Na+] (stereo not drawn) 1.02
N#Cc1cc(Cl)c(O)c(Cl)c1 1.02
O=C(O)CCCc1c[nH]c2ccccc12 1
CCCCOCCOC(=O)COc1ccc(Cl)cc1Cl 0.948
CCN(Cc1c(F)cccc1Cl)c1c([N+](=O)[O-])cc(C(F)(F)F)cc1[N+](=O)[O-] 0.926
CN(C)C(=O)Nc1ccc(Oc2ccc(Cl)cc2)cc1 0.94
CCS(=O)(=O)c1nnc(N(C)C(=O)NC)s1 0.99
COc1nc(C)nc(NC(=O)NS(=O)(=O)c2ccccc2OCCCl)n1 0.992
O=C(O)C1(C(=O)Nc2ccc(Cl)cc2Cl)CC1 1.01
CC(C)N(C(=O)CS(=O)(=O)[O-])c1ccccc1.[Na+] 0.997
CCCCCCC(C)OC(=O)COc1nc(F)c(Cl)c(N)c1Cl (stereo not drawn) 0.966
CC(CNC(=S)[S-])NC(=S)[S-].[Zn+2] (mixture of isomers) 0.988
Cc1nn(C)c(OCC(=O)c2ccccc2)c1C(=O)c1ccc(Cl)cc1Cl 1.01

Source: the supplement of paper PMC12669032
